# ± gives the standard deviation of the averaged measurements.
# How the values were obtained:
# [1] = test system: Molm13; test: cell viability relative to DMSO control (bortezomib = 0%); higher = less growth inhibition; details: 10 nM; 72 h
# Summary of the method: (§1)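 Cell viability was assessed by CellTiter-Glo luminescence. Acute myeloid leukemia cells were seeded at 1000 cells per well in 50 µL on a 384-well library of 679 compounds at a single 10 nM dose for 72 h. Per-plate linear regression set DMSO-treated cells at 100% and positive-control-treated cells at 0%.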
# [2] = test system: Mv4-11; test: as above; details: 10 nM; 72 h
# Summary of the method: as §1
Compound,cell viability [1] [%],cell viability [2] [%]
C[C@H]1Oc2cc(cnc2N)-c2c(nn(C)c2C#N)CN(C)C(=O)c2ccc(F)cc21,115 ± 8.8,112 ± 19
CNS(=O)(=O)c1ccccc1Nc1nc(Nc2ccc(N3CCN(C)CC3)cc2OC)ncc1Cl [ALK inhibitor 2],98.9 ± 20,104 ± 16
CNC(=O)c1ccccc1Nc1cc(Nc2ccc(N3CCOCC3)cc2OC)ncc1C(F)(F)F,105 ± 16,109 ± 25

# From the supplement of paper PMC8699584
